The whole screen tested about 48,000 compounds, of which about 13,000 (27%) showed an effect of 50% or more. The list shows a part of the results.

In this assay the test system is Wolbachia pipientis. The experiment in a line: Anti-Wolbachia Cell-Based Screen. The format is functional. Also noted: scale not given: in the data most compounds retested in dose-response had high values. The settings on record: 5 µM.
Regarding `COc1ccc(C(=O)N2CCO[C@H]3[C@@H](OCC4CC4)CC[C@@H]32)cc1F`, the “Percent Effect” value worked out at -14.51%.

Consider `Cc1nn(C)cc1CNC(=O)c1cn(CCC2CCCCN2)nn1` (stereo unspecified), for which the “Percent Effect” value was 3.544%.

With `CC1CCN(C(=O)c2cc(NC(=O)c3ccccc3)n(C)n2)CC1`, the “Percent Effect” value is listed as 70.66%.

Consider `CCn1ccc(C(=O)N(C)Cc2cnn(-c3cccc(OC)c3)c2)n1`, for which the “Percent Effect” value was -12.09%.

`O=C(N[C@@H]1CN(CCc2ccc(F)cc2)C[C@H]1O)c1cscn1`: the “Percent Effect” value was 115.2%.

Regarding `O=C(C1CCC1)N1CCOc2cccc(F)c21`, the “Percent Effect” value is listed as -0.5451%.

Take `CN1CCN([C@@H]2CCN(C3CCOC3)[C@H]2Cc2cnn(C)c2)CC1.O=C(O)C(F)(F)F.O=C(O)C(F)(F)F.O=C(O)C(F)(F)F` (stereo partly specified): the “Percent Effect” value is on record as -5.901%.

Turning to `CCNC(=O)NC[C@H]1COCc2nc3cc(OC)ccc3n21`, the “Percent Effect” value is recorded as 0.3029%.

For the compound `Cc1ccc(NC(=O)C(C)N2CCCN(c3nccs3)CC2)c(C)c1` (stereo unspecified), the “Percent Effect” value is given as -5.233%.

Turning to `CCOc1ccc(CN2CCN(C(=O)c3cc(C4CC4)[nH]n3)CC2)cc1`, the “Percent Effect” value turned out to be 100.1%.

Take `COCCc1noc(CN2CCN(c3ccc(OC)cc3)C(=O)C2C)n1` (stereo unspecified): the “Percent Effect” value is on record as 97.33%.

Consider `Cc1nc(CN2CCOC(CN(C)c3cccnn3)C2)cs1` (stereo unspecified), for which the “Percent Effect” value stood at 1.717%.

Take `c1cncc(CN2CCC(c3n[nH]c(C4CC4)n3)CC2)c1`: the “Percent Effect” value is listed as 10.48%.

`CN(C)CC1CN(Cc2cc(Cl)cc3cccnc23)CCO1` (stereo unspecified): the “Percent Effect” value is recorded as -1.777%.

In the case of `O=c1ccc(-c2cccs2)nn1CN1CCN(Cc2ccccc2)CC1`, the “Percent Effect” value was 10.59%.

Regarding `CCC(O)CN1CCN(C(=O)c2sccc2C(C)C)CC1` (stereo unspecified), the “Percent Effect” value amounted to 113.4%.

For the compound `CCOC1COC2(CCN(CC3CC3)CC2)C1.O=C(O)C(F)(F)F` (stereo unspecified), the “Percent Effect” value stood at 97.53%.

On to `COCCN(c1ccncc1)S(=O)(=O)c1cc(C)cc(F)c1`, for which the “Percent Effect” value is recorded as -2.462%.

Regarding `CCC(NS(C)(=O)=O)c1ccccc1C` (stereo unspecified), the “Percent Effect” value was -2.544%.

For `CC(NS(C)(=O)=O)C(=O)N(C)Cc1csc(-c2ccccc2)n1` (stereo unspecified), the “Percent Effect” value was -10.17%.

In the case of `CCn1ccnc1C1CCN(Cc2c(F)cccc2F)CC1`, the “Percent Effect” value is on record as 1.845%.

Consider `CCc1nc(C2CCCN2Cc2nc(CCOC)no2)no1` (stereo unspecified), for which the “Percent Effect” value is on record as -0.7381%.

As to `CCCc1nc(C)c(C(=O)NS(=O)(=O)c2cccnc2)s1`, the “Percent Effect” value was -11.93%.

On to `CC(C)C1C(=O)NCCN1C(=O)CCCc1nc(C(C)(C)C)no1` (stereo unspecified), for which the “Percent Effect” value was determined as -23.49%.

As to `CCn1cc(C(=O)N2C[C@H]3C[C@H](Oc4ccccc4)C[C@H]3C2)cn1`, the “Percent Effect” value was found to be 75.19%.

On to `CCc1cnc(C)nc1N1CCN(Cc2ccc(-c3cc[nH]n3)o2)CC1`, for which the “Percent Effect” value came to -14.59%.

For the compound `Cn1c(C(F)(F)F)nn(CCNC(=O)CSCc2ccccc2)c1=O`, the “Percent Effect” value is listed as 0.8754%.

For `CO[C@@H]1CCN(Cc2nccs2)C[C@@H]1Cc1ccccc1.O=C(O)C(F)(F)F`, the “Percent Effect” value is recorded as -16.15%.

Regarding `COc1ccc2nc(C3CC3)cc(C(=O)NCc3ncnn3C)c2c1`, the “Percent Effect” value is on record as -9.156%.

For `Cc1nc(CN(C)C(=O)c2ccc(Cn3cnnn3)cc2)cs1`, the “Percent Effect” value is reported as -19.39%.

With `Cc1cnccc1NCCn1ccnc1C1CCCCC1`, the “Percent Effect” value is listed as 3.788%.

Take `Cc1nnc(CN2CCCC2c2ccc(C(C)(C)C)cc2)o1` (stereo unspecified): the “Percent Effect” value stood at -26.52%.

As for `CN(C(=O)C1CCOCC1)[C@@H]1CCC[C@@H](N2CCOCC2)[C@@H]1O`, the “Percent Effect” value is 124.2%.

Take `COc1cccc(CN2CCCC(Cn3nc(C)nc3C)C2)c1` (stereo unspecified): the “Percent Effect” value is given as 103.7%.

As to `Cc1ccccc1CC1(CO)CCCN(c2ncccc2C#N)C1` (stereo unspecified), the “Percent Effect” value was 0.9317%.

`CN(C)C(=O)[C@@H]1C[C@@H]2CCN(C3CCOCC3)C[C@H]2O1.O=C(O)C(F)(F)F`: the “Percent Effect” value came to 104.8%.

As for `CCn1cnnc1CNC(=O)N1CCN(c2ccccc2O)CC1`, the “Percent Effect” value amounted to 92.65%.

Take `O=C(c1ccc(Cl)cc1)N1CCC2(CC1)C(=O)Nc1ccccc12`: the “Percent Effect” value is given as 0.2295%.

`CN(C)CCOc1cc(NC(=O)COCC(F)(F)F)ccn1`: the “Percent Effect” value was found to be 0.1628%.

For `Cc1nc(CN2CCCC(NCc3sccc3C)C2)no1` (stereo unspecified), the “Percent Effect” value was 84.94%.

In the case of `CN(Cc1ccco1)[C@@H]1CN(CC2CCOCC2)C[C@@H]2CCCO[C@@H]21.O=C(O)C(F)(F)F.O=C(O)C(F)(F)F`, the “Percent Effect” value amounted to 2.943%.

For `CCCc1[nH]n(C)c(=N)c1-c1ccc2c(c1)OCO2`, the “Percent Effect” value is listed as -1.578%.

For `NC[C@H]1CC[C@H](C(NC(=O)C2CC2)c2ccccn2)CC1` (stereo partly specified), the “Percent Effect” value is given as 117.5%.

As for `O=C(O)C(F)(F)F.O=C([C@H]1CN(Cc2ccccc2F)C[C@H]2OCC[C@@H]12)N1CCCO1`, the “Percent Effect” value was 3.627%.

For the compound `CC(CNC(=O)N1CCC(CO)CC1)Cc1cccs1` (stereo unspecified), the “Percent Effect” value is -8.447%.

`Cc1nc(C)n(C2CCCN(C(=O)c3csnn3)C2)n1` (stereo unspecified): the “Percent Effect” value is -2.311%.

With `Cc1ncoc1C(=O)N1CCn2c(COCC3CC3)cnc2C1C` (stereo unspecified), the “Percent Effect” value is reported as -11.18%.

Turning to `Cc1ccccc1CN1CC[C@H](c2nnc(-c3cncn3C)o2)C1`, the “Percent Effect” value came to 0.6101%.

Turning to `CC(C)N(C)[C@@H]1CCN(Cc2ccco2)[C@H]1Cc1ccccc1`, the “Percent Effect” value is reported as 2.864%.

Take `Cc1ccc(N2CC[C@@]3(O)CCN(S(C)(=O)=O)C[C@H]3C2)nn1`: the “Percent Effect” value is given as -14.46%.

For `Cc1c(F)cccc1S(=O)(=O)NC(C)(C)CN.Cl`, the “Percent Effect” value was -6.464%.

For the origin of these results see ChEMBL document CHEMBL3988442, “University of Dundee, Small-Polar-MMV Screening Library” (2021).
